Laboratory results from PubChem BioAssay (NCATS).
Inconclusive results are not listed. Activity calls are given as the source filed them. Calls come from the whole dose curve; as a rule, active = well fitted curve in the direction sought with a large enough effect; inconclusive = small, poorly fitted or top-dose-only effect, or another doubt; inactive = no such curve, though single readings can be large; an effect the other way counts as inactive or inconclusive.

Experiments:
[1] = qHTS of pediatric cancer cell lines to identify multiple opportunities for drug repurposing: Primary screen for Saos-2 cells (AID 1347097); note: nearly all actives have a fitted effect of over 40% in size; note: potency is the fitted concentration of half-maximal effect
Outline: (§1)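 Readout: CellTiter-Glo luminescence, 48 h treatment. Controls DMSO (neutral) and bortezomib 2.3 µM final (positive). Potency and efficacy taken from primary-screen concentration-response curves.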

[2] = qHTS of pediatric cancer cell lines to identify multiple opportunities for drug repurposing: Primary screen for SK-N-SH cells (AID 1347098); note: nearly all actives have a fitted effect of over 65% in size; note: potency is the fitted concentration of half-maximal effect
Outline: (§2)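 Cells (500-1,000/well) rested 5 h, then received compounds for 48 h; metabolically active cells were measured by CellTiter-Glo luminescence. Final concentrations spanned up to 46 µM (MIPE, 11-point) or 0.59 nM-46 µM (NPC, 8-point) in primary screens, 11-point in follow-ups.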

[3] = qHTS of pediatric cancer cell lines to identify multiple opportunities for drug repurposing: Primary screen for NB1643 cells (AID 1347099); note: nearly all actives have a fitted effect of over 50% in size; note: potency is the fitted concentration of half-maximal effect
Outline: as §1

[4] = qHTS of pediatric cancer cell lines to identify multiple opportunities for drug repurposing: Primary screen for LAN-5 cells (AID 1347100); note: potency is the fitted concentration of half-maximal effect
Outline: (§3)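 Viability after 48 h compound treatment at 37C, 500-1,000 cells/well, read as ATP luminescence with CellTiter-Glo. Primary screens used 11-point (MIPE, 0.78 nM-46 µM) or 8-point (NPC, 0.59 nM-46 µM) final concentrations; follow-up screens used 11-point dilutions.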

[5] = qHTS of pediatric cancer cell lines to identify multiple opportunities for drug repurposing: Primary screen for Rh18 cells (AID 1347102); note: nearly all actives have a fitted effect of over 65% in size; note: potency is the fitted concentration of half-maximal effect
Outline: as §3

[6] = qHTS of pediatric cancer cell lines to identify multiple opportunities for drug repurposing: Primary screen for OHS-50 cells (AID 1347103); note: nearly all actives have a fitted effect of over 40% in size; note: potency is the fitted concentration of half-maximal effect
Outline: as §2

[7] = qHTS of pediatric cancer cell lines to identify multiple opportunities for drug repurposing: Primary screen for RD cells (AID 1347104); note: nearly all actives have a fitted effect of over 55% in size; note: potency is the fitted concentration of half-maximal effect
Outline: as §1

[8] = qHTS of pediatric cancer cell lines to identify multiple opportunities for drug repurposing: Primary screen for BT-12 cells (AID 1347101); note: nearly all actives have a fitted effect of over 25% in size; note: potency is the fitted concentration of half-maximal effect
Outline: as §2

[9] = qHTS of pediatric cancer cell lines to identify multiple opportunities for drug repurposing: Primary screen for MG 63 (6-TG R) cells (AID 1347105); note: nearly all actives have a fitted effect of over 50% in size; note: potency is the fitted concentration of half-maximal effect
Outline: as §1

[10] = qHTS of pediatric cancer cell lines to identify multiple opportunities for drug repurposing: Primary screen for U-2 OS cells (AID 1347096); note: nearly all actives have a fitted effect of over 50% in size
Outline: as §3

Measured: Potency

CC(C)c1cc(C(=O)N2Cc3ccc(CN4CCN(C)CC4)cc3C2)c(O)cc1O
active: [1] 935 nM | [2] 482 nM | [3] 187 nM | [4] 209 nM | [5] 526 nM | [6] 769 nM | [7] 209 nM

CN1CCC(CNc2ccc3ncc(-c4cccc(OC(F)(F)F)c4)n3n2)CC1
active: [1] 18700 nM | [2] 7640 nM | [3] 18700 nM | [4] 14800 nM | [8] 27300 nM | [5] 18700 nM | [6] 4850 nM | [7] 18700 nM | [9] 23500 nM

CC1(C)CC(=O)c2c(C(F)(F)F)nn(-c3ccc(C(N)=O)c(NC4CCC(OC(=O)CN)CC4)c3)c2C1 (stereo not drawn)
active: [1] 264 nM | [2] 482 nM | [3] 235 nM | [4] 187 nM | [5] 418 nM | [6] 306 nM | [7] 187 nM

Cc1c(Cn2c(C)nc3c(C(=O)O)cc(N4CCOCC4)cc32)cccc1C(F)(F)F
inactive: [10] | [4] | [8] | [5]
active: [7] 1660 nM | [9] 2960 nM

Cc1cc(N2CCOCC2)cc2[nH]c(-c3c(NC[C@@H](O)c4cccc(Cl)c4)cc[nH]c3=O)nc12
active: [1] 83.3 nM | [2] 215 nM | [3] 332 nM | [4] 296 nM | [8] 24300 nM | [5] 18700 nM | [6] 96.8 nM | [7] 590 nM | [9] 2960 nM

CC[C@H](CO)Nc1nc(NCc2ccccc2)c2ncn(C(C)C)c2n1
inactive: [10] | [3] | [5] | [9]
active: [4] 20900 nM

CC(C)c1nn(-c2c(Cl)cccc2Cl)c2nc(Cc3ccc(OCCO)cc3)[nH]c(=O)c12
active: [6] 54.4 nM | [7] 132 nM
inactive: [10]

CC(NCc1ccc2c(c1)nc(NC(=O)c1ccc(-c3cn[nH]c3)s1)n2CC(C)(C)O)C(C)(C)C (stereo not drawn)
active: [1] 743 nM | [2] 961 nM | [3] 372 nM | [4] 132 nM | [5] 1660 nM | [6] 485 nM | [9] 2350 nM

O=C(O)c1ccc2cc(-c3ccc(O)c(C45CC6CC(CC(C6)C4)C5)c3)ccc2c1
active: [1] 296 nM | [2] 24100 nM | [3] 372 nM | [4] 590 nM | [6] 243 nM | [7] 5260 nM | [9] 296 nM

CNC(=O)c1nn(C)c2c1C(C)(C)Cc1cnc(Nc3ccc(N4CCN(C)CC4)cc3)nc1-2
active: [1] 2350 nM | [2] 1710 nM | [3] 743 nM | [4] 662 nM | [8] 6850 nM | [5] 3320 nM | [6] 1530 nM

CC[C@@]1(O)C(=O)OCc2c1cc1n(c2=O)Cc2cc3cc(O)ccc3nc2-1
active: [1] 66.2 nM | [2] 429 nM | [3] 59 nM | [4] 13.2 nM | [8] 385 nM | [5] 418 nM | [7] 1320 nM | [9] 93.5 nM

CC1(C)CCC(c2ccc(Cl)cc2)=C(CN2CCN(c3ccc(C(=O)NS(=O)(=O)c4ccc(N[C@H](CCN5CCOCC5)CSc5ccccc5)c(S(=O)(=O)C(F)(F)F)c4)cc3)CC2)C1
active: [1] 4180 nM | [2] 24100 nM | [3] 9.3 nM | [4] 9.3 nM | [8] 15300 nM | [5] 29.6 nM | [6] 5440 nM | [7] 10500 nM | [9] 9350 nM

CC(=O)Nc1nc(C)c(-c2ccc(Cl)c(S(=O)(=O)NCCO)c2)s1
active: [1] 2960 nM | [2] 2410 nM | [3] 3320 nM | [4] 5900 nM | [5] 7430 nM | [6] 544 nM | [7] 4180 nM | [9] 1480 nM

Nc1cccc(-c2cc3c(Oc4cccc(O)c4)ncnc3[nH]2)c1
active: [1] 1870 nM | [2] 3040 nM | [3] 20900 nM | [4] 11800 nM | [5] 11800 nM | [7] 9350 nM

CCn1nnc2c(N3CCOCC3)nc(-c3ccc(NC(=O)Nc4ccc(C(=O)N5CCN(C)CC5)cc4)cc3)nc21
active: [1] 148 nM | [2] 8570 nM | [3] 74.3 nM | [4] 83.3 nM | [5] 41.8 nM | [6] 27.3 nM | [7] 26.4 nM | [9] 46.9 nM

C=CC(=O)Nc1cc2c(Nc3ccc(F)c(Cl)c3)ncnc2cc1C#CC(C)(C)N1CCN(C)CC1
active: [1] 4180 nM | [2] 3830 nM | [3] 526 nM | [4] 2960 nM | [5] 4690 nM | [6] 3850 nM | [7] 5900 nM | [9] 5900 nM

Cc1nc2cnc3ccc(C#Cc4cccnc4)cc3c2n1-c1ccc(C(C)(C)C#N)cc1
active: [1] 235 nM | [2] 68.1 nM | [3] 3320 nM | [4] 5900 nM | [5] 1180 nM | [6] 96.8 nM | [7] 83.3 nM | [9] 74.3 nM

CC[C@@H]1C(=O)N(C)c2cnc(Nc3ccc(C(=O)NC4CCN(C)CC4)cc3OC)nc2N1C1CCCC1
active: [1] 46.9 nM | [2] 2410 nM | [3] 1320 nM | [4] 33.2 nM | [8] 172 nM | [5] 5900 nM | [6] 54.4 nM | [7] 59 nM

NC1(Cc2ccc(Cl)cc2)CCN(c2ncnc3[nH]ccc23)CC1
active: [1] 5260 nM | [3] 20900 nM | [4] 18700 nM | [6] 6110 nM | [9] 14800 nM

CCC1=C[C@@H]2CN(C1)Cc1c([nH]c3ccccc13)[C@@](C(=O)OC)(c1cc3c(cc1OC)N(C)[C@@H]1[C@@](O)(C(=O)OC)[C@H](OC(C)=O)[C@]4(CC)C=CCN5CC[C@]31[C@@H]54)C2
active: [1] 16.6 nM | [3] 59 nM | [4] 9.3 nM | [8] 76.9 nM | [6] 43.2 nM | [7] 18.7 nM

CN(C1CCc2c(c3ccccc3n2CC(=O)O)C1)S(=O)(=O)c1ccc(F)cc1 (stereo not drawn)
inactive: [1]
active: [3] 1320 nM

Cc1ccc(C(=O)Nc2cccc(C(F)(F)F)c2)cc1-c1ccc2nc(NCCN3CCOCC3)ncc2c1
active: [1] 5900 nM | [3] 5260 nM | [4] 14800 nM | [8] 7690 nM | [5] 7430 nM | [6] 3850 nM | [7] 5900 nM | [9] 14800 nM

CC1(O)CC(c2nc(-c3ccc4ccc(-c5ccccc5)nc4c3)c3c(N)nccn23)C1 (stereo not drawn)
active: [1] 935 nM | [3] 2090 nM | [4] 418 nM | [8] 17200 nM | [7] 590 nM

Cc1c(CN2CCN(S(C)(=O)=O)CC2)sc2c(N3CCOCC3)nc(-c3cnc(N)nc3)nc12
active: [1] 332 nM | [2] 1920 nM | [4] 26.4 nM | [5] 105 nM | [7] 132 nM | [9] 37.2 nM

O=C(C=Cc1c(C(=O)O)[nH]c2cc(Cl)cc(Cl)c12)Nc1ccccc1
not listed: [3] | [10]
inactive: all other assays above

CC(C)c1cnn2c(NCc3ccccc3)cc(N[C@@H](CO)[C@H](O)CO)nc12
active: [1] 296 nM | [2] 304 nM | [8] 344 nM | [6] 273 nM | [7] 372 nM

Nc1ncnc2c1c(-c1cccc(OCc3ccccc3)c1)cn2C1CC(CN2CCCC2)C1 (stereo not drawn)
active: [1] 743 nM | [2] 21500 nM | [3] 4180 nM | [8] 27300 nM | [5] 18700 nM | [6] 432 nM | [7] 5260 nM | [9] 18700 nM

C[C@@H]1COC(Nc2ccc3ncnc(Nc4ccc(OCc5nccs5)c(Cl)c4)c3c2)=N1
active: [1] 29600 nM | [3] 4690 nM | [4] 16600 nM | [6] 21700 nM | [7] 14800 nM

COc1ccc(-c2cc3c(C)nc(N)nc3n(C3CCC(OCCO)CC3)c2=O)cn1 (stereo not drawn)
active: [1] 187 nM | [2] 2410 nM | [4] 469 nM | [5] 93.5 nM | [6] 7.7 nM | [9] 18.7 nM

Cc1nc(N)ncc1-c1nc(N2CCOCC2)c2sc(C(C)(C)O)cc2n1
active: [1] 833 nM | [2] 1210 nM | [4] 1320 nM | [5] 1180 nM | [6] 68.5 nM | [7] 1480 nM | [9] 296 nM

CNC(=O)c1cc(Oc2ccc(NC(=O)Nc3cc(C(C)(C)C)nn3-c3ccc4ncccc4c3)c(F)c2)ccn1
active: [1] 16600 nM | [2] 19200 nM | [3] 4690 nM | [8] 24300 nM | [5] 20900 nM | [7] 10500 nM

COc1ccc(F)c(F)c1C(=O)c1cnc(NC2CCN(S(C)(=O)=O)CC2)nc1N
active: [1] 2350 nM | [2] 2710 nM | [8] 3430 nM | [7] 5260 nM

O=C(Nc1cn[nH]c1-c1nc2ccc(CN3CCOCC3)cc2[nH]1)NC1CC1
active: [1] 935 nM | [3] 5260 nM | [4] 10.5 nM | [8] 7690 nM | [5] 935 nM | [6] 1530 nM | [7] 5900 nM | [9] 7430 nM

C[C@]1(CO)CN(c2cc(C(=O)Nc3ccc4c(c3)-c3c(c(C(N)=O)nn3-c3ccc(F)cc3)CC4)c(Cl)cn2)C[C@@]1(C)CO
active: [1] 16600 nM | [3] 5900 nM | [4] 5260 nM | [5] 18700 nM | [6] 10900 nM | [9] 9350 nM

COc1cc2nccc(Oc3ccc(NC(=O)C4(C(=O)Nc5ccc(F)cc5)CC4)cc3)c2cc1OC
active: [1] 18700 nM | [2] 3410 nM | [4] 1480 nM | [5] 10500 nM | [6] 27300 nM | [7] 16600 nM

CN1CC[C@@H](c2c(O)cc(O)c3c(=O)cc(-c4ccccc4Cl)oc23)[C@@H](O)C1
active: [1] 148 nM | [2] 76.4 nM | [8] 122 nM | [6] 122 nM | [9] 148 nM

COc1cc2ncnc(Nc3ccc(F)c(Cl)c3)c2cc1NC(=O)C=CCN1CCCCC1
active: [1] 16600 nM | [3] 14800 nM | [4] 14800 nM | [8] 24300 nM | [5] 18700 nM | [6] 7690 nM
inactive: [9]
